A selection: hits, their analogues and other compounds. The true share with any hit is near 5.5%.
uPA surface inh: inhibitors of cell surface uPA generation; cell surface uPA generation assay, qHTS; Potency, µM (doses to about 38.3 µM), inactives show at the top dose activity change, negative = inhibition, actives largely listed as inhibitors; 0.31% of 330,000 active; AID 540303; active = well fitted inhibition curve with a large enough effect; inconclusive = small, poorly fitted or top-dose-only effect; inactive = no such curve, though single readings can be large or run the other way; tested in mouse RAW 264.7 cells; note: % is set by controls: 0 for no effect and ±100 for the full control effect; nearly all actives have a fitted effect of over 55% in size
Mito fusion act: mitochondrial division inhibition or fusion activation. S. cerevisiae fusion-defective mutant growth rescue, CellTiterGlo 48 h. Potency, µM (highest dose often 46.1 µM), for inactives: top-dose growth rescue (activation), hits mostly activators. 0.23% of 320,000 active; note: % of control where 0% means no effect; nearly all actives have a fitted effect of over 45% in size
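Read-out: ATP-based luminescence (CellTiterGlo, 10 min ambient) reporting growth of fusion-defective ts yeast after 48 hours at 37C on glycerol/ethanol YPEG medium in the presence of compound.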
Chronic BCR inh: blocks chronic active B-cell receptor signaling; ABC-DLBCL IkBa-CBG/CBR reporter, luminescence ratio, 4 h; Potency, µM (top dose mostly 46.1 µM), inactives show at the highest dose activity change, negative = inhibition, hits mostly inhibitors; 0.05% of 340,000 active; active = well fitted inhibition curve with a large enough effect in the signal ratio, with a control signal flat, not every such curve was filed as active; inconclusive = small, poorly fitted or top-dose-only effect, or effect the other way, or a change in a side signal; the % refers to the signal ratio;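 note: plate controls were basal doxycycline-induced cells for no effect and cells given 10 µM MG132 for full effect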
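Doxycycline induced both beetle luciferases in TMD8 lymphoma cells; IKK-driven degradation limits the IkappaBalpha-fused green signal, while red luminescence normalises for cell number and nonspecific effects. Compounds tested up to 46 uM, 4 hrs.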
RORgamma inh: blocks mouse ROR gamma transcriptional activity; Drosophila S2 Gal4-RORgamma UAS-luciferase reporter, 20 h; Potency, µM (doses to about 53.6 µM), inactives show at the top dose activity change, negative = inhibition, actives largely listed as inhibitors; 5.4% of 310,000 active; note: % is set by controls: 0 for no effect and ±100 for the full control effect; nearly all actives have a fitted effect of over 60% in size
Target sequence (P51450 whole entry, looked up, the tested form may be a part): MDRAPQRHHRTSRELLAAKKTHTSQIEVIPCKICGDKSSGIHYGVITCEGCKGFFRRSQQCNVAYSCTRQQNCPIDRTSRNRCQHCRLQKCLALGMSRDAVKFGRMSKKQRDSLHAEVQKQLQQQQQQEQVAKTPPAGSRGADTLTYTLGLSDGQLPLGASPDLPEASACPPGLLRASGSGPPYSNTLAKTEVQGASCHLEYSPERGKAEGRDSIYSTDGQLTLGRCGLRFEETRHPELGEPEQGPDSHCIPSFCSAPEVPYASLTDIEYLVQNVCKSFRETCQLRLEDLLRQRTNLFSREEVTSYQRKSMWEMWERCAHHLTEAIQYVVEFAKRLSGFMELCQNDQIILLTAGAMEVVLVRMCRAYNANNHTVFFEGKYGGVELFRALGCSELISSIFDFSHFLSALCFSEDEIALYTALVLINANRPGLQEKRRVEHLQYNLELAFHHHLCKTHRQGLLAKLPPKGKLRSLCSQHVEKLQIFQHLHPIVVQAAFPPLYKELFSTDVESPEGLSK
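Luciferase reporter read in Schneider cells carrying Gal4-RORγ (mouse) and UAS-Photinus luciferase; cells given compound 1 h before 700 uM copper sulfate induction, then incubated 20 h at ambient temperature.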
Gal4-VP16 FLuc: counter-screen for ROR gamma inhibitors: Gal4-VP16 reporter | Drosophila S2 Gal4-VP16 UAS-luciferase, luminescence, 20 h | Potency, µM (series often up to 53.6 µM), inactives show at the top dose activity, negative = inhibition, most hits filed as inhibitors | 3.5% of 310,000 active | AID 2546;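 note: Gal4-VP16 expression switched on by copper sulfate through the metallothionein promoter; % is set by controls: 0 for no effect and ±100 for the full control effect; nearly all actives have a fitted effect of over 50% in size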
Integrin act MD: integrin-mediated muscular dystrophy alleviation activation. alpha7betagal myoblasts, beta-gal FDG fluorescence, 48 h. Potency, µM (doses to about 38.3 µM), for inactives: at the top dose activation, most hits filed as activators. 0.064% of 350,000 active. AID 624291;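 note: 100% = response of the positive control SU9516; nearly all actives have a fitted effect of over 60% in size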
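Alpha7betagal+/- myoblasts (passage 13) were plated 16-24 hr, then exposed to compounds (1:260 dilution of DMSO stock) for 48 hours at 37C. After MPER lysis, β-galactosidase reporter activity was read as FDG fluorescence (ex 480/em 540) after 30 minutes.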
Numbers without * were called inactive; ? = inconclusive; . = not tested or not shown; ! = repeats disagree. Unless noted, calls come from the whole dose curve; as a rule, active = well fitted curve in the direction sought with a large enough effect; inconclusive = small, poorly fitted or top-dose-only effect, or another doubt; inactive = no such curve, though single readings can be large; an effect the other way counts as inactive or inconclusive. Potency is the fitted concentration of half-maximal effect.

SMILES	uPA surface inh	Mito fusion act	Chronic BCR inh	RORgamma inh	Gal4-VP16 FLuc	Integrin act MD
C[C@H](CO)N1C[C@H](C)[C@@H](CN(C)S(=O)(=O)c2ccccc2)Oc2ccc(NC(=O)Nc3ccc4c(c3)OCO4)cc2C1=O	-3%	.	-1%	.	.	33%
N#CCCN(C(=O)COC(=O)c1cc(S(=O)(=O)N2CCOCC2)ccc1Cl)c1ccc(F)cc1	-15%	-5%	0%	.	.	11%
N#CC(=C(O)COC(=O)Cc1c[nH]c2ccccc12)c1nc2ccccc2[nH]1	3%	.	.	.	.	-2%
Cc1ccccc1C[C@H](C(=O)O)N1C(=O)c2ccc(C(=O)O)cc2C1=O	.	-1%	2%	-16%	-4%	.
O=[N+]([O-])c1cccc(/C([O-])=C(/C(=S)Nc2cccc3ccccc23)[n+]2ccccc2)c1	-5%	1%	?	10µM*	?	5%
COc1ccc(/C=C/C(=O)c2ccoc2)cc1	-11%	2%	?	9%	4%	-19%
O=C(NC1=NCCS1)c1cc2ccccc2o1	-8%	0%	?	7.1µM*	8.9µM*	1%
OC(CNCc1ccc(F)cc1)(c1ccc(F)cc1)c1ccc(F)cc1	2%	-8%	?	6%	-8%	-31%
COC(=O)/C(=C1\OC(=O)C(c2ccccc2)C1=O)c1ccccc1 (centres undefined)	.	.	.	?	0%	.
CS(=O)(=O)c1ccc2nc(NC(=O)c3ccccc3)sc2c1	-10%	-5%	?	11µM*	?	-42%
COc1cc(C(=O)N/N=C(\c2ccccc2)c2ccccn2)cc(OC)c1OC	?	0%	-19%	1.3µM*	1.3µM*	-27%
Cc1ccc(NC(=O)c2cc(=O)[nH]c3ccccc23)cc1	-2%	4%	4%	-14%	-5%	8%
Cc1cc(C)c(N(Cc2ccccc2)S(=O)(=O)c2ccc(OCCNC(=O)c3cc4ccccc4o3)cc2)c(C(=O)NO)c1	.	.	.	10µM*	?	.
O=[N+]([O-])c1nn(-c2ccc3c(c2)OCCO3)n(O)c1=NC1CCN(Cc2ccccc2)CC1	4.5µM*	-5%	-1%	-21%	?	14%
COc1ccc(-c2ccc(CCC(=O)O)n2-c2ccccc2O)cc1	?	-6%	16µM*	1%	0%	-25%
Oc1ccc(NCc2ccccc2OCc2ccccc2F)cc1	-11%	0%	?	13µM*	16µM*	-59%
CCCC[C@@H]1C[C@H]1C(NC(=O)c1ccc(C(F)(F)F)cc1)c1ccc(C(=O)OC)cc1 (some centres undefined)	.	.	.	1%	-5%	.
CC/C(Cc1ccccc1)=N\NC(=O)c1cc([N+](=O)[O-])cc([N+](=O)[O-])c1	-26%	3%	2%	7.9µM*	-14%	-12%
Cc1ccc(C(=O)NC(=S)Nc2ccccc2N2CCOCC2)cc1C	-1%	-7%	1%	4.5µM*	7.9µM*	-25%
O=C(N/N=C/C(Br)=C/c1ccccc1)c1ccc([N+](=O)[O-])cc1	?	-24%	-17%	13µM*	-19%	-49%
COc1cc(NC(=S)N2CCN(C/C=C/c3ccccc3)CC2)cc(OC)c1	-10%	6%	-11%	11µM*	?	8%
N#C/C(=C\c1coc2ccc(O)cc2c1=O)C(=O)Nc1nc2ccccc2s1	?	8%	?	?	?	-3%
Cc1cc(/C=N/Nc2nc(N)ncc2[N+](=O)[O-])c(C)n1-c1ccccc1F	.	1%	-24%	1.6µM*	7.1µM*	.
CCOC(=O)c1ccc(NC(=O)c2ccccc2[N+](=O)[O-])cc1	-1%	17%	?	?	-22%	-12%
C=CCCCCCCCCc1nc(=S)[nH][nH]1	2%	?	-1%	13µM*	-3%	-12%
SMILES	uPA surface inh	Mito fusion act	Chronic BCR inh	RORgamma inh	Gal4-VP16 FLuc	Integrin act MD
C/C(=N/NC(=O)c1ccco1)c1ccc(Br)s1	-10%	2%	?	13µM*	?	4%
c1cc2c3c(cccc3c1)NC1(CCCC1)N2	3%	.	.	.	.	9%
O=C(N/N=C/c1ccccn1)c1cc(-c2ccc(Br)s2)[nH]n1	5%	-8%	9%	18µM*	-28%	14%
COc1ccc(C(=O)NN/C(C)=C/C(=O)C(F)(F)C(F)(F)C(F)(F)F)cc1	0%	1%	?	5.6µM*	5.6µM*	0%
COC(=O)[C@H](Cc1ccccc1)NC(=O)O[C@@H]1C(=O)c2ccc(OC)cc2O[C@H]1c1cccc(C(F)(F)F)c1	.	.	.	-11%	-6%	.
CCn1c(COc2ccccc2C)nnc1SCC(=O)O	3%	2%	4%	-1%	-10%	-4%
O=C1C=C(NCCO)C(=O)c2cnccc21	.	.	.	3.5µM*	6.3µM*	.
COc1ccc2nc(N(Cc3cccnc3)C(=O)c3ccc(Cl)cc3)sc2c1	.	.	9%	.	.	.
COc1ccc(/C=N/NC(=O)c2ccncc2)cc1COc1ccc(NC(C)=O)cc1	-9%	1%	?	8%	22%	-25%
CCCCC1(C)Cc2ccccc2C(=S)N1 (centres undefined)	-3%	-12%	0%	1µM*	5.6µM*	0%
Cc1cc(NCCO)nc(-n2nc(C)cc2C)n1	-2%	-5%	6%	6.3µM*	20µM*	-17%
CC(=O)NC(=S)Nc1ccc(S(=O)(=O)N(C)Cc2ccccc2)cc1	0%	-5%	1%	-5%	-12%	-11%
Cc1noc(C)c1-c1cc(NC2CC2)ncn1	.	.	.	?	12%	.
Cc1cccc(/C=C/c2onc(C)c2S(=O)(=O)N2CCC(C(=O)NC(C)C)CC2)c1	-4%	0%	0%	-1%	-3%	10%
Cc1ccccc1NC(=S)N(Cc1cccs1)C1CCCCC1	-4%	-5%	1%	13µM*	4%	-1%
CCNC(=S)NNC(=O)CSc1nc2ccccc2n1C	1%	-1%	?	0.22µM*	0.71µM*	21%
Cn1cc([N+](=O)[O-])c(C(=O)N2CCN(Cc3ccc4c(c3)OCO4)CC2)n1	1%	4%	4%	-12%	-7%	12%
Cc1n[nH]c(=S)n1/N=C/c1ccc(-c2ccc(Cl)cc2)o1	0%	.	.	.	.	20%
Cc1ccc(C(=O)NC(=S)Nc2ccc(N3CCOCC3)cc2)c(C)c1	6%	-8%	0%	2.5µM*	25µM*	-25%
O=C1CC(c2cc(F)ccc2F)c2cc3c(cc2N1)CCC3 (centres undefined)	-4%	7.1µM*	-14%	14%	-12%	0%
